Experimental data published in article PMC4336329 (PLoS ONE, 2015).
Hit rate of the full screen: of about 310,000 compounds, about 14,000 (4.5%) showed an effect of 50% or more. Effects have a minus sign here. The entries come from a sample that favours strong results as a whole.

These molecules were tested against human ether-à-go-go-related gene (hERG) potassium channel (human, UniProt Q12809) (assay: primary screen, population patch clamp on CHO cells stably expressing hERG; higher = less effect of the substance).
Sequence of human ether-à-go-go-related gene (hERG) potassium channel (Q12809 whole entry, looked up): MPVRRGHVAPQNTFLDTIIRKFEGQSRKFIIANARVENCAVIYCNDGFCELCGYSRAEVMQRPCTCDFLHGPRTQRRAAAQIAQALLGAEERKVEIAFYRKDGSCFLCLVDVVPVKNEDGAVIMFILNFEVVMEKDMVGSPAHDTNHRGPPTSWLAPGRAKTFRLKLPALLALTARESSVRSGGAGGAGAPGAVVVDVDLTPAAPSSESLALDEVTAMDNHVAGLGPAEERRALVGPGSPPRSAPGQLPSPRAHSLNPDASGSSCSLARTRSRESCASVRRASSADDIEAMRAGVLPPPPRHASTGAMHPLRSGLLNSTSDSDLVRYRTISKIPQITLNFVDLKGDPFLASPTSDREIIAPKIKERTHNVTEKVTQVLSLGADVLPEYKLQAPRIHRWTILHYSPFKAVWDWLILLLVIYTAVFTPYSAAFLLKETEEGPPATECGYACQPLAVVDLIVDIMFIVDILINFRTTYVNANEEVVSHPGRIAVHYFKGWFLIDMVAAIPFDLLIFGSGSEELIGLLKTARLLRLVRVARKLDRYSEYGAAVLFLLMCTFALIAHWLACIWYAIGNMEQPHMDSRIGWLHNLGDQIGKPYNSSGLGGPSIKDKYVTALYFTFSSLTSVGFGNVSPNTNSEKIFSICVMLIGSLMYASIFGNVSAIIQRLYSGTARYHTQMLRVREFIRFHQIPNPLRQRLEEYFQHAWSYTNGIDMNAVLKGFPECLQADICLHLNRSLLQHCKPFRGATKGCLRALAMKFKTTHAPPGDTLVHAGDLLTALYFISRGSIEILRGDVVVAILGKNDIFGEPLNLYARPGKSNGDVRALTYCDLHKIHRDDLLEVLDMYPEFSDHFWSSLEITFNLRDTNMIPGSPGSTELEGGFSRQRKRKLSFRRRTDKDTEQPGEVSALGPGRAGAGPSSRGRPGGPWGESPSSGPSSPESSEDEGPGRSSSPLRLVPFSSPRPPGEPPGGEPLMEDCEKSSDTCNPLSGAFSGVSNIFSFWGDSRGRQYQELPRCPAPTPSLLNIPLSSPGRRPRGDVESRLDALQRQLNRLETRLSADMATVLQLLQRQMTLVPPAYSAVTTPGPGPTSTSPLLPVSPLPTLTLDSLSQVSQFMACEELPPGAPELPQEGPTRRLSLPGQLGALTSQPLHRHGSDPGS
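Note: peak tail current of the secondary pulse compared with the same well before compound.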

Row | Structure (SMILES) | hERG current change (%, negative = inhibition) at 10uM
1 | CC(=O)c1ccc(NC(=O)Nc2ccccc2)cc1 | -2.03%
2 | Cc1cc(C)n(CCNC(=O)C2CCC(=O)N(Cc3ccc(Cl)cc3)C2)n1 (stereo not drawn) | 15.2%
3 | N#Cc1cccc(NC(=O)Cc2ccccc2)c1 | 13.6%
4 | Cn1nccc1C(=O)N(CCN1CCCCC1)CC1CCCN(C2CCCC2)C1 (stereo not drawn) | -2.29%
5 | Cl.OC(COCc1ccc(Cl)cc1)CN1CCN(c2ccccn2)CC1 (stereo not drawn) | -66.4%
6 | O=C(NCCCCc1ccccc1)c1ccccc1Cl | -9.21%
7 | CCOc1ccc(NC(=O)CN2CCC(n3cnc4cc(F)ccc43)CC2)cc1 | -74.3%
8 | CCN1CCc2c(sc(NC(=O)Cc3ccccc3)c2C(N)=O)C1.Cl | -20.3%
9 | COc1ccc(CNC(=O)CN(Cc2cccs2)C(=O)CCC(=O)Nc2ccccn2)cc1 | -41.1%
10 | CCOC(=O)N1CCN(C(=O)c2ccc(S(=O)(=O)NCc3ccco3)cc2)CC1 | -2%
11 | CC(C)N1CCN(Cc2ccc(-c3ccccc3Cl)o2)CC1CCO (stereo not drawn) | -54.8%
12 | Cl.ClCCN1C2=NCCCN2c2ccccc21 | -26.4%
13 | Cc1ccc(OCc2cc(C(=O)N(C)CC3CCOCC3)no2)cc1C | -13.1%
14 | COCCN(C(=O)CCCC(=O)Nc1ccccn1)C(C(=O)NC1CCCCC1)c1ccc(C)cc1 (stereo not drawn) | -17.7%
15 | O=C(Nc1ccccc1)c1nnn(Cc2ccccc2)c1NC(=O)C(F)(F)F | -7.45%
16 | CCCCCCSc1nsc(N)n1 | -10.8%
17 | OC(c1ccccc1)(c1ccc(Cl)cc1)C1CN2CCC1CC2 (stereo not drawn) | -56%
18 | CC(=C/c1ccco1)/C=N/NC(=O)CSc1nnc(SCc2ccc(C)cc2)s1 | -3.37%
19 | O=C(Nc1ccc(Cl)cc1)C1C2C=CC3(O2)C1C(=O)N(CCN1CCCCC1)C3C(=O)NC1CCCCC1 (stereo not drawn) | -44.1%
20 | O=C(CCCc1ccccc1)Nc1ccnn1C1CCN(Cc2ccccc2F)CC1 | -49%
21 | O=C(/C=C/c1ccc(OCCCF)cc1)N1CCN(Cc2ccccc2)CC1 | -65.6%
22 | CN1CCN(Cc2nc3ccccc3c(=O)[nH]2)CC1 | 6.57%
23 | O=C(NC(=S)N1CCN(c2ccc(Cl)cc2[N+](=O)[O-])CC1)c1ccco1 | -68.4%

Row | Structure (SMILES) | hERG current change (%, negative = inhibition) at 10uM
24 | Cc1ccc(OCc2ccc(C(=O)Nc3ccc(S(N)(=O)=O)cc3)o2)cc1 | 12.4%
25 | COc1ccccc1C1C(C(=O)c2sc(C)nc2C)=C(O)C(=O)N1CCN1CCOCC1 (stereo not drawn) | 4.26%
26 | COc1ccc(OC)c(C(=O)NC(CC(N)=O)c2ccc(NCCN3CCCC3)c([N+](=O)[O-])c2)c1 (stereo not drawn) | 8.75%
27 | O=c1c2cc([N+](=O)[O-])ccc2nc(CN2CCN(c3ccccn3)CC2)n1-c1ccccc1F | -28.3%
28 | CCN1CCc2c(sc(NC(=O)c3ccc(S(=O)(=O)N4CCOCC4)cc3)c2C(N)=O)C1 | -21.9%
29 | Cc1cc(C)c2cc(C#N)c(NCCCNC(=O)CCC(=O)O)nc2c1 | 12.2%
30 | COc1ccc([C@@H]2C[C@H]3CN(c4ccccc4)C(=O)[C@]34CCCN24)c(OC)c1OC | -78.3%
31 | NC(=O)CC(NC(=O)c1cccc(Br)c1)c1ccc(NC2CCCCCCC2)c([N+](=O)[O-])c1 (stereo not drawn) | 6.95%
32 | Cn1nnnc1SCC(=O)N1CCN(c2ccc(Cl)cc2)CC1 | -51.2%
33 | COc1ccc(CC(=O)N/N=C/c2ccc(C)s2)cc1 | 11%
34 | COc1cc2c(cc1C1NC(=S)NC(C)=C1C(N)=O)CCCC2 (stereo not drawn) | 9.6%
35 | COc1ccc(CNCCC(c2ccc(OC(C)C)cc2)c2ccccc2OC)cc1 (stereo not drawn) | -66.1%
36 | CC(C)(C)C(=O)Nc1ccc2c(c1)OCCOCCOc1cc(NC(=O)C(C)(C)C)ccc1OCCOCCO2 | -65.5%
37 | CCN(c1ccccc1)S(=O)(=O)c1ccc(Cl)c(NC(=O)COC(=O)c2ccc(O)cc2)c1 | 6.44%
38 | CC(=O)c1cc2c(cc1NC(=O)CCc1c(C)nc3ncnn3c1C)OCO2 | -10.1%
39 | COCCn1c(=NC(=O)CN2C(=O)CCC2=O)sc2cc(S(N)(=O)=O)ccc21 | -9.48%
40 | CC(C)(C)NC(=O)C(=O)NNC(=O)c1cccc(F)c1 | 18.1%
41 | CCOC(=O)c1ccc(Cl)c(NC(=O)c2ccc(-c3ccccc3)cc2)c1 | 1.02%
42 | CCOc1ccc(CNC(=O)c2ccc(Sc3ccc(C)cc3)c(NC(C)=O)c2)cc1 | -4.85%
43 | C#Cc1ccc(CN2CCC(C(=O)Nc3ccc(Oc4ccccc4)nc3)CC2)cc1 | -72.3%
44 | COc1ccc(C(CNC(=O)c2ccc(OC)c(S(=O)(=O)N3CCCC3)c2)N2CCCC2)cc1 (stereo not drawn) | 9.12%
45 | CCOc1ccc(-n2c(SCC(=O)OC)nc3sc4c(c3c2=O)CCN(C)C4)cc1 | -0.924%
46 | CCC(C)NC(=O)CNC(=S)N(CCCN1CCOCC1)Cc1cccs1 (stereo not drawn) | -14.4%

Row | Structure (SMILES) | hERG current change (%, negative = inhibition) at 10uM
47 | Cc1ccc2c(C)c(C(=O)N3CCN(Cc4ccccn4)CC3)oc2c1C | -23.1%
48 | CCN1CCc2nc3ccccc3c(C(=O)Nc3ccc(NC(C)=O)cc3)c2C1 | 10.2%
49 | Cc1c(C)n2c(SCC(=O)N3CCC(C)CC3)nnc2[nH]c1=O | 15.3%
50 | Cc1ccc(S(=O)(=O)NCc2ccc(N3CCN(C(=O)OC(C)(C)C)CC3)cc2)cc1 | 9.55%
51 | COC(=O)c1cc2ccsc2n1CC(=O)NCC1CCCO1 (stereo not drawn) | 10.6%
52 | O=C(CSc1ncn[nH]1)Nc1nc(-c2ccccc2)ns1 | -7.44%
53 | Cn1nnnc1SCC(=O)c1c(N)n(C)c(=O)n(C)c1=O | 18.3%
54 | COc1c(C)cc(C(=O)C2CCCN(Cc3ccc(Oc4ncccn4)cc3)C2)cc1C (stereo not drawn) | -68.9%
55 | CCOc1ccc(CCN2CN(CC)CNC2=S)cc1OCC | -0.457%
56 | COc1ccc(CN(C(=S)Nc2ccccc2)C2CC(=O)N(c3ccc(F)cc3)C2=O)cc1 (stereo not drawn) | 26.5%
57 | COC(=O)c1ccc(N=Cc2c(C(F)(F)F)[nH][nH]c2=O)cc1 | 27.2%
58 | Cc1ccc(C)c(NS(=O)(=O)c2cc(C(=O)NCC3CCCO3)ccc2C)c1 (stereo not drawn) | -47.7%
59 | COc1ccc(/C=N/NC(=O)c2ccoc2C)cc1CN1CCN(c2ccc(F)cc2)CC1 | -76.8%
60 | COc1ccc(C(O)P(=O)(OC2CCCCC2)c2ccc(N(C)C)cc2)cc1OC (stereo not drawn) | -7.44%
61 | COc1ccc(/C=N/N2CCN(c3ccncc3S(=O)(=O)N3CCCCC3)CC2)cc1 | 10.3%
62 | O=C(CCN1C(=O)COc2ccccc21)NCCN1CCN(c2ccccc2F)CC1 | -33.5%
63 | CCn1c(=N)n(CC(O)c2cccs2)c2ccccc21.Cl (stereo not drawn) | -60.4%
64 | Cc1ccc2sc(N(CCN(C)C)C(=O)c3ccc(S(=O)(=O)N4CC(C)OC(C)C4)cc3)nc2c1C.Cl (stereo not drawn) | 1.87%
65 | O=C1N=C(N2CCc3ccccc3C2)S/C1=C\c1ccc(O)cc1 | -20.8%
66 | COC(=O)C1CCN(CC(=O)Nc2cc(Cl)ccc2OC)CC1 | -19%
67 | O=C(O)c1cc(N/N=C/c2c[nH]c3ccccc23)ccc1Cl | 10.3%
68 | CN(Cc1ccc(Cl)cc1)C(=O)c1cc(S(=O)(=O)N2CCOCC2)ccc1N1CCCC1 | -72.8%
69 | O=C1C2C3C=CC(C3)C2C(=O)N1c1n[nH]c(-c2cccnc2)n1 (stereo not drawn) | 11.1%

Row | Structure (SMILES) | hERG current change (%, negative = inhibition) at 10uM
70 | O=C(CCl)N1N=C(c2ccco2)CC1c1ccco1 (stereo not drawn) | 14%
71 | Cc1c(C(=O)O)oc2c1C(O)CCC2 (stereo not drawn) | 0.768%
72 | CCN(CC)CCN(C(=O)c1ccc(S(=O)(=O)N2CCCC2)cc1)c1nc2cc(C)cc(C)c2s1.Cl | -44.1%
73 | O=C(Cn1ncc2c([nH]c3ccccc32)c1=O)Nc1cccnc1 | 10.3%
74 | O=S(=O)(c1ccc(NC(=S)N2CCN(c3ccc(O)cc3)CC2)cc1)N1CCOCC1 | 2.83%
75 | CCOC(=O)CN1C(=N)N(c2nc(NC(C)C)nc(OC)n2)CC1=O | -13.1%
76 | C=CCNC(=O)c1ccc2c3n(nc2c1)-c1ccc(C)cc1CO3 | -24.6%
77 | COc1ccccc1N(C(=O)c1csnn1)C(C(=O)NC1CCCC1)c1ccccc1 (stereo not drawn) | -1.69%
78 | O=C(Nc1ccnn1C1CCN(Cc2cc3ccccc3[nH]2)CC1)C1CCOC1 (stereo not drawn) | -31.5%
79 | COc1cccc(CN2CCNC(=O)C2CC(=O)O)c1OC (stereo not drawn) | 11.4%
80 | CCn1cnc2cc(NCc3nc4ccccc4n3Cc3ccccc3)ccc21 | -65.6%
81 | CC(=O)c1ccc2c(c1)OCCOCCOCCO2 | 8.76%
82 | Cc1cc(C)nc(SCc2nnc(SCC(=O)Nc3nccs3)n2Cc2ccco2)n1 | -25%
83 | c1ccc(CNc2nc(NCc3ccco3)nc(N3CCOCC3)n2)cc1 | -28.5%
84 | CC(C)C(=O)Nc1nc2cc3c(cc2s1)OCCO3 | -4.59%
85 | Nn1c(SC/C=C/c2ccccc2)nnc1-c1ccncc1 | -8.06%
86 | O=c1[nH]c(=S)n(Cc2ccc(F)cc2)c(O)c1C=NCCCn1ccnc1 | -60.3%
87 | Cl.N=c1sccn1CC(=O)Nc1ccccc1-c1ccccc1 | -2.05%
88 | Cc1cc(C(=O)N/N=C/c2c(C)nn(-c3ccccc3)c2C)c(C)o1 | 3.8%
89 | Oc1c(Br)cc(Br)cc1CN1CCN(Cc2ccccc2)CC1 | -3.14%
90 | O=C(CCN1C(=O)COc2ccccc21)NCCN1CCN(c2cccc(Cl)c2)CC1 | -56.5%
